Sampled rows, rich in hits. Any-hit rate of the full collection: about 3.1%.
EPAC1 ag val – human EPAC1 agonism, validation. O95398. EPAC1 Rap1b BODIPY-GDP exchange, fluorescence. Potency, µM, inactives show max response, positive = active, most hits filed as activators. 16,000 tested, 1% active. AID 1645883; further: nearly all actives have a fitted effect of over 70% in size
Target sequence (O95398 whole entry, looked up): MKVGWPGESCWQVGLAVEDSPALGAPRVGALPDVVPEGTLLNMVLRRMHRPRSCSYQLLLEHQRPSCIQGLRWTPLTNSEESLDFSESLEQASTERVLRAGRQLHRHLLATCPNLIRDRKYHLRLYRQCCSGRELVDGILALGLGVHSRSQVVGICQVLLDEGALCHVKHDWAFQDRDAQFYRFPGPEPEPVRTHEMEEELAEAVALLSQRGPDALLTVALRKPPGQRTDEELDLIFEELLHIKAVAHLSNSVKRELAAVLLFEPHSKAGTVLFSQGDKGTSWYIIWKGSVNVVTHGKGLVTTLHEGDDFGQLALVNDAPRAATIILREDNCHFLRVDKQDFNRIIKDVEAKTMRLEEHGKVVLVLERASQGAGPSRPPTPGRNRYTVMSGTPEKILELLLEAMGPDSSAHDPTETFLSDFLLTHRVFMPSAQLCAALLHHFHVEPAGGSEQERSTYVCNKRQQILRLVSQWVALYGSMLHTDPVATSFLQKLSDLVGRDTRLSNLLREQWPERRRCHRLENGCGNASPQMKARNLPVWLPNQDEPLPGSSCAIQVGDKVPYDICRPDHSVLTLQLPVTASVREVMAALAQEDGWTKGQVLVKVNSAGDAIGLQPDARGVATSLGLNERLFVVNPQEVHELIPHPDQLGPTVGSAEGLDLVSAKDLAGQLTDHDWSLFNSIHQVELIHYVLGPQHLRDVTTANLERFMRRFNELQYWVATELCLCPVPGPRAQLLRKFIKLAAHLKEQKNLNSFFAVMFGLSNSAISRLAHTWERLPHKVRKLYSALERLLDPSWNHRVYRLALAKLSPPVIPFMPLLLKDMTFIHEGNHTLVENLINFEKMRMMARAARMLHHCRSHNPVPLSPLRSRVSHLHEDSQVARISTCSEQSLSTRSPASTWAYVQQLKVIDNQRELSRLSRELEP
EPAC2 antag – validation of human EPAC2 antagonists; Q8WZA2; AID 1645886; EPAC2 Rap1B BODIPY-GDP exchange, fluorescence; 16,000 tested, 1.7% active; Potency, µM (titrated, usually from 112 µM), without a hit: at the top dose activity, negative = inhibition, hits mostly inhibitors;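 further: 100% = activation by cAMP agonist control; nearly all actives have a fitted effect of over 40% in size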
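Normalized against a 6.5 mM cAMP agonist control, compounds were tested on 100 nM EPAC2 exchanging Rap1B-bound BODIPY-GDP (250 nM) for 50 uM GDP. Fluorescence drop (ex 480, em 540 nm) was tracked at room temperature over 30 min at 5-min intervals.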
* hit, by the source's call; ? = inconclusive; [ ] = another dose, or the depositor's remark. The call rests on the fitted dose curve; in most records, active means well fitted curve in the direction sought with a large enough effect; inconclusive means small, poorly fitted or top-dose-only effect, or another doubt; inactive means no such curve, though single readings can be large; an effect the other way counts as inactive or inconclusive. Unless noted, on the % scale 0 is the no-effect control and ±100 the full control effect; potency means the concentration at half of the fitted maximal effect.

SMILES | EPAC1 ag val | EPAC2 antag
C[C@H]1CC[C@]2(NC1)O[C@H]1C[C@H]3[C@@H]4CC[C@H]5C[C@@H](O[C@@H]6O[C@H](CO)[C@H](O[C@@H]7O[C@H](CO)[C@@H](O)[C@H](O[C@@H]8OC[C@@H](O)[C@H](O)[C@H]8O)[C@H]7O[C@@H]7O[C@H](CO)[C@@H](O)[C@H](O)[C@H]7O)[C@H](O)[C@H]6O)CC[C@]5(C)[C@H]4CC[C@]3(C)[C@H]1[C@@H]2C | -2.6% | -4.0%
CCCCCc1cc(O)c2c(c1)OC(C)(C)[C@@H]1CCC(C)=C[C@@H]21 | -67.1% | ?
N#CC(C#N)=NNc1ccc(OC(F)(F)F)cc1 | -41.1% | 39.8µM*
CCC(=O)O[C@](Cc1ccccc1)(c1ccccc1)[C@H](C)CN(C)C | -102.8% | -3.5%[239 µM]
O=c1oc2ccccc2c(O)c1C(CC(O)c1ccc(-c2ccc(Br)cc2)cc1)c1ccccc1 (stereo unspecified) | -13.9% | 79.4µM*
ClCCN(CCCl)/C(=C\c1ccccc1)c1ccnc2ccccc12 | 22.4% | 37.7%
CC1(C)CC/C(=C/c2ccc(Cl)cc2)C1(O)Cn1cncn1 (stereo unspecified) | 14.2% | ?
CC(=O)O[C@H]1C[C@H](O[C@H]2[C@@H](O)C[C@H](O[C@H]3[C@@H](O)C[C@H](OC4CC[C@@]5(C)[C@H](CC[C@@H]6[C@@H]5CC[C@]5(C)[C@@H](C7=CC(=O)OC7)CC[C@]65O)C4)O[C@@H]3C)O[C@@H]2C)O[C@H](C)[C@H]1O[C@@H]1O[C@H](CO)[C@@H](O)[C@H](O)[C@H]1O (stereo partly specified) | -12.4% | 0.5%
